This passage reports growth results from PubChem BioAssay (NCI).

Compounds without any hit were thinned out: in the full panel of roughly 83,000, 20% have a hit.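 Cells were grown in 96-well plates and exposed to the test compound at a single concentration for 48 hours; results are reported as percent growth, with values below 10 considered active.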 Unmarked numbers belong to inactive results. Calls of active or inactive are those of the source.

The test system of one assay is UO-31 renal. Briefly: NCI-60 one-dose screen, 48 h (100 = growth as untreated, 0 = no growth, -100 = all killed). Conditions: 10 µM unless noted.
For `CN(C)c1ccc(/C=C(\C#N)c2nc3ccccc3s2)cc1`, the growth was 90.7%.
Same read-out and setting: in the case of `COc1nc2c(cc1S(=O)(=O)c1ccccc1)CCc1c-2cnn1-c1ccc(Cl)cc1` it was 99.3%; in that of `O=C(Cc1ccccc1)c1ccc(Cl)cc1`, 111%; in that of `O=C(O)c1cccnc1Br`, 73.5%.

The test system of the next assay is TK-10 renal. Described as above. Conditions: 10 µM unless noted.
As to `Cc1ccc2c(c1)n([O-])c1cc(Cl)ccc1[n+]2=O`, the growth is 130%.
The same measure, in the same setting: then `CN1/C(=C\C=C\C2=[N+](C)c3ccccc3C2(C)C)C(C)(C)c2ccccc21`, with 5.75% (active); and `CC/C(=C(\c1ccccc1)c1ccc(OCCNC)cc1)c1ccccc1`, with -80.7% (active); and `CCN(CC)Cc1cc(Nc2c3ccc(Cl)cc3nc3c(C)cccc23)ccc1O`, with -60.5% (active).
On the same count and under the same terms, in the case of `C=CC[N+]1(CCO)CCN=C1CCCCCCCCCCCCC` (stereo not drawn) it was -87% (active).
Still for that read-out and setting: in the case of `N#Cc1ccc(NC(=O)Nc2ccc(Cc3ccc(NC(=O)Nc4ccc(C#N)cc4)cc3)cc2)cc1` it was 48.1%; in that of `CC1=NNC(=O)C1C` (stereo not drawn), 377%.
With `COc1nc2c(cc1S(=O)(=O)c1ccccc1)CCc1c-2cnn1Cc1ccccc1`, the growth is 61%.
Regarding `O=C(/C=C\c1ccc2ccccc2n1)c1cc(Cl)ccc1O`, the growth is 95.1%.
Still for that read-out and setting: in the case of `CCc1ccc(C(c2ccc(CC)cc2)C(Cl)(Cl)CCl)cc1` it was 109%; in that of `C=CCSc1nnc(-c2ccc(C(C)(C)C)cc2)n1-c1cccc(C(F)(F)F)c1`, 51.1%; in that of `CSc1ncnc2c1ncn2C1CCCO1` (stereo not drawn), 106%.
With `OCC1C2C=CC(C2)C1CO` (stereo not drawn), the growth is 112%.
The same measure, in the same setting: in the case of `Cc1ccc(/C=C2\Oc3cc(OCC(=O)c4ccc(Cl)cc4)ccc3C2=O)cc1` it was 130%.
